Screening results deposited in PubChem by Sanford-Burnham Center for Chemical Genomics.
In the library only some 4% were active in any assay of this set; here they are far more common.
CF NFkB block: inhibitors of PAF-induced NF-kB signaling, primary screen, cell-based, GFP fluorescence, uHTS. KKLEB NF-kB-GFP reporter, GFP fluorescence overnight. inhibition, % at 5 µM. 360,000 tested, 0.86% active. AID 588850, 2011;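 active means at least 50% inhibition at 5 µM, scaled per plate between neutral and stimulator controls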;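 further: PAF is a Pseudomonas aeruginosa culture filtrate used as stimulus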
Peg3 promoter: Peg3 promoter-driven luciferase inhibitors, primary screen, cell-based, HeLa, luciferase luminescence; HeLa PEG-Prom luciferase reporter, overnight; inhibition, % at 20 µM; 360,000 tested, 1.7% active;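 active means inhibition of at least 50% at 20 µM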
HIF-2a inh: HIF-2a reporter inhibitors, primary screen, luminescence, 786-0 RCC cells; 360,000 tested, 0.72% active; inhibition, % at 18.8 µM; 786-0 RCC cells HIF-2a reporter, luciferase luminescence, overnight;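 active means inhibition of the luminescence signal of 40% or more relative to plate controls, in a single-dose primary screen at 18.75 µM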
KKLEB cytotox: cytotoxicity in KKLEB CF airway cells, primary screen, cytotoxicity control for CF NF-kB inhibitor project, cell-based, uHTS, fluorescence assay plates. activity change (cytotoxicity), % at 5 µM. 360,000 tested, 0.36% active. AID 602141, 2011. KKLEB CF airway cells viability, ATPlite luminescence, overnight; hits give low values; cells stimulated with P. aeruginosa culture filtrate;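 active means corrected activity change at or below -50% at 5 µM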
TROY NFkB inh: inhibitors of TROY-driven NF-kB signaling, primary screen, Q293 LMP1-TROYcd cells, NF-kB luciferase, uHTS; Q293 LMP1-TROYcd NF-kB luciferase reporter, 4 h; inhibition, % at 10 µM; 360,000 tested, 0.98% active; AID 1347056, 2019;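 active means compounds whose plate-normalised and pattern-corrected inhibition of the luciferase reporter signal at the single screening dose is 50% or more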
TWEAK-Fn14 inh: inhibitors of TWEAK-Fn14 signaling, primary screen, luciferase reporter cells, uHTS. TWEAK-stimulated Fn14 reporter cells, luciferase luminescence, 8 h. inhibition, % at 10 µM. 360,000 tested, 2% active; in the data active means inhibition above about 50%
Numbers stand for hits; n = inactive; x = not tested or not shown.

SMILES	CF NFkB block	Peg3 promoter	HIF-2a inh	KKLEB cytotox	TROY NFkB inh	TWEAK-Fn14 inh
C=CCNC1=C(Cl)C(=O)c2ccccc2C1=O	n	n	n	n	n	n
O=C(c1cc(S(=O)(=O)N2CCCC2)c(Cl)cc1Cl)N1CCCC1	n	n	n	n	n	n
COc1ccc(CN(C)C(=O)c2cc(-c3ccc(OC)c(OC)c3)nc3ccccc23)c(OC)c1	n	n	n	n	n	n
Clc1ccc2nc(N3CCNCC3)nc(-c3ccccc3)c2c1	n	101.2	n	n	n	n
Cn1cc(Br)c(C(=O)Nc2sc3c(c2C#N)CCC3)n1	n	n	n	n	n	n
COc1ccc(CC(=O)N2CCOCC2)cc1OC	n	n	n	n	n	n
CN(C)c1ccc(/C=C2\CCCCC2=O)cc1	n	n	n	n	n	n
CC(=O)Nc1nc(CC(=O)c2ccccc2)cs1	n	n	n	n	n	n
CCc1nnc(NC(=O)c2ccc(F)c(S(=O)(=O)N3CCCCC3)c2)s1	n	n	n	n	n	n
O=C1CCCC2=C1C1(CCCCC1)N=C(Nc1nc3ccccc3o1)N2	n	n	n	n	n	75
CCOc1ccc2nc(NC3=NC(C)(C)C=C(C)N3)nc(C)c2c1	n	53	n	n	n	n
Cc1csc(N/N=C/c2ccccn2)n1	n	n	n	n	n	72
N#CC(c1ccc(Cl)nn1)c1ccccc1Cl (stereo not given)	n	n	n	n	x	n
N#Cc1ccc(Nc2nc(-c3ccccc3)c(C(=O)c3ccccc3)s2)cc1	n	61	n	n	n	n
CCn1c(CNC(=O)C2CCCCC2)cc2cc(C)ccc21	n	n	n	n	n	54
C=CC(=O)N1C/C(=C/c2ccccc2)C(=O)/C(=C\c2ccccc2)C1	81.3	105.9	91.4	n	73.3	104.7
COc1cc(NC(=O)c2ccc([N+](=O)[O-])o2)ccc1NC(=O)c1cccs1	n	59	n	n	n	n
COc1ccc2[nH]c3c(NCCC4=CCCCC4)ncnc3c2c1	n	n	n	n	n	79.1
COC(=O)c1c(NC(=O)c2ccc(S(=O)(=O)N3CC(C)OC(C)C3)cc2)sc2c1CCN(C)C2 (stereo not given)	n	n	n	n	n	n
Nc1c2c(nc3sc4c(c13)CCCC4)-c1ccccc1CC2	n	n	n	n	56	n
COc1ccc(/C=N/NC(=O)c2ccoc2C)cc1COc1c(C)cccc1C	n	n	n	n	n	74
COc1ccc(CCN2C(=O)c3cccc4c(C(=O)N5CCCCC5)ccc(c34)C2=O)cc1OC	n	89	n	n	57	78
Cc1nn(Cc2c(Cl)cccc2Cl)c(C)c1NC(=O)c1cnn2c(C(F)F)cc(-c3ccccc3)nc12	n	n	n	n	n	n
Cc1c(-c2cccc(Cl)c2)nc2ccccc2c1C(=O)NC1CC1	n	n	n	n	n	n
CCOC(=O)C1CCN(C(=O)c2cc3c(ccc4ccccc43)o2)CC1	n	n	n	n	n	n
SMILES	CF NFkB block	Peg3 promoter	HIF-2a inh	KKLEB cytotox	TROY NFkB inh	TWEAK-Fn14 inh
Cn1ccsc1=NC(=O)c1ccc(S(=O)(=O)C(F)F)cc1	n	n	n	n	n	n
COc1ccc(C(=O)c2ccccc2)c2c(O)ccc(C(=O)c3ccccc3)c12	n	n	n	n	n	57.1
O=C(Nc1ccc(F)cc1F)c1cncc(Br)c1	n	n	n	n	n	n
Cc1cc(Nc2cccc(Cl)c2C)n2ncnc2n1	n	n	n	n	n	n
O=C(CCc1ccccc1)C(=O)N1CCCC(C(=O)c2cccc(Cl)c2)C1 (stereo not given)	n	n	n	n	n	n
COc1ccccc1C1CCN(C(=O)c2ccccc2)CC1	n	n	n	n	n	n
COc1ccc(CCNc2nc(C)nc3c2oc2ccccc23)cc1OC	n	n	n	n	53	n
Cc1nn(-c2ccccc2)c(C)c1/C=N/NC(=O)c1cc(-c2ccccc2)n[nH]1	64.3	n	n	n	n	n
Cc1ccc(C)c(NC(=O)C(NCC(C)(C)N2CCOCC2)c2ccccc2)c1 (stereo not given)	n	n	n	n	n	n
Cc1ccc(CS(=O)Cc2ccc(C(=O)N3CCN(c4cccc(C)c4C)CC3)o2)cc1 (stereo not given)	n	n	n	n	57.0	n
O=C(Nc1cccc2ccccc12)ON=C1CCCCC1	n	n	n	n	76	81
COc1cc2c(C)nc3c(c(C)nn3-c3ccccc3)c2cc1OC	n	n	n	n	n	n
c1ccc(-c2ccc(OCCCNC3CCCC3)cc2)cc1	n	74	n	n	n	n
CCc1ccccc1OCCCN1CCCC1	n	n	n	n	n	59
Clc1ccc2c(N/N=C/c3cccc(Br)c3)ccnc2c1	n	76	n	n	n	n
CC(C)C(N)c1csc(NC(=O)Nc2ccccc2C(C)(C)C)n1 (stereo not given)	n	n	n	n	n	n
COc1ccccc1C(=O)Nc1c(C(=O)N(CCN(C)C)Cc2ccco2)oc2ccccc12	n	92	n	n	n	n
Cn1cc(CN2CCCC(C(=O)Nc3cccc(-c4cc5ccccc5[nH]4)c3)C2)cn1 (stereo not given)	n	56	n	n	n	n
CCOC(=O)COc1ncn(-c2ccccc2)n1	n	n	n	n	n	n
CCOc1cccc2cc(-c3csc(NC(=O)CCC(=O)NCCN4CCCCC4C)n3)c(=O)oc12 (stereo not given)	n	n	n	n	n	n
N/C(=N\OC(=O)c1ccccc1Cl)c1cccc([N+](=O)[O-])c1	n	n	n	n	n	n
COc1cc(N2C(=O)C=CC2=O)ccc1N1C(=O)C=CC1=O	78	111	85	n	n	n
Cc1cc(NC(=O)CSc2nc3c(sc4ccccc43)c(=O)n2CCCN2CCOCC2)n[nH]1	n	90	n	n	n	n
